This is an account of results in PubChem BioAssay AID2717 (Broad Institute, 2010).

Among all 300,000 compounds or so, about 3,200 (1.1%) were called active. No stated cut-off is given here; in the data, active means inhibition above about 75%; inconclusive means no clear call, values can overlap the other calls; inactive means below that; tested in HMLE shEcad cells. For the sample, actives were picked, then their nearest neighbours and some compounds at random.

A short description of this experiment: cancer stem cell viability inhibitors, primary screen, luminescence (AID 2717). Particulars: cancer stem cell-like cells viability, at 7.5 µM, active compounds read high.
As for `c1cncc(-c2nnc3n2C2(CCCCC2)Cc2ccccc2-3)c1`, the inhibition is 2.64% (inactive). For `CCCCCCc1ccc(O)cc1O`, the inhibition was -10.2% (inactive). As to `C[C@H](CO)N1C[C@H](C)[C@@H](CN(C)S(=O)(=O)c2ccc(F)cc2)Oc2ccc(NC(=O)CCC(F)(F)F)cc2C1=O`, the inhibition was 4.59% (inactive). Consider `CC(=O)C12CC(C)=C(C)CC1CC1C3CCC4=CC(=O)CCC4(C)C3CCC12C` (stereo unspecified), for which the inhibition is 76.7% (active). In the case of `CC(C)(C)OC(=O)C[C@@H]1C/C=C\C[C@@H](CC(=O)N[C@H](CO)Cc2ccccc2)C(=O)NCCOC1=O` it was -6.88% (inactive); in that of `c1ccc(-c2cc(N3CCCCC3)c3ccccc3n2)cc1`, 38.6% (inactive). Turning to `CCN(C[C@H]1N[C@@](CC)(C(=O)OC)[C@H]2C(=O)N(C)C(=O)[C@@H]12)C(=O)Nc1ccc(F)cc1`, the inhibition was -20.7% (inactive).

Turning to `COc1ccc2c(c1)[C@H]1[C@H](CO2)[C@H](c2ccccc2)[C@]2(C)C(=O)Nc3cc(F)c(F)cc3C(=O)N12`, the inhibition was 21.6% (inactive).

`CC1CCCCC1NC(=O)COc1ccc(C#N)cc1` (stereo unspecified): the inhibition is -1.85% (inactive). Regarding `CC(C)c1ccc(NC(=S)NNc2ccc(Cl)c(C(=O)O)c2)cc1`, the inhibition is -18.1% (inactive).

Take `CCCCCCOc1ccc(OC(=O)c2cccnc2)cc1`: the inhibition was 86.1% (active).

Consider `Nc1nonc1-n1nnc(C(=O)N/N=C/c2ccccc2O)c1CN1CCCC1`, for which the inhibition is 62% (inactive). Consider `COc1cc2cc(C(=O)N/N=C/c3cccc(OC)c3OC)[nH]c2cc1OC`, for which the inhibition is 8.69% (inactive). In the case of `N#Cc1c(/N=C/N2CCCC2)oc(-c2ccccc2)c1-c1ccccc1`, the inhibition was 127% (active). With `O=C(Nc1cc(-c2ccccc2)nn1-c1ccccc1F)c1ccc([N+](=O)[O-])cc1`, the inhibition was 1.45% (inactive).

On to `S=c1[nH]nc(-c2cccnc2)n1/N=C/C(Cl)=C\c1ccccc1`, for which the inhibition is 8.61% (inactive). Consider `O=C(Nc1ccccc1Cl)/C(Cl)=C(\Cl)S(=O)c1ccccc1` (stereo unspecified), for which the inhibition is 145% (active). As for `O=C(Nc1cn(-c2ccccc2)nc1-c1ccccc1)c1ccccc1`, the inhibition was -3.4% (inactive).

On to `CC(OC(=O)/C=C/c1ccccc1)C(=O)Nc1ccc(C(N)=O)cc1` (stereo unspecified), for which the inhibition is -9.55% (inactive). With `COc1ccc(C)cc1S(=O)(=O)N1CCN(S(=O)(=O)c2cc(C(=O)O)ccc2C)CC1`, the inhibition is -3.35% (inactive). In the case of `O=C1c2ccccc2NC(c2ccc(-c3cccc(Cl)c3)o2)N1O` (stereo unspecified) it was 85.5% (active). Regarding `CC[C@H]1CN2CCc3cc(OC)c(OC)cc3[C@@H]2C[C@@H]1C[C@H]1NCCc2cc(OC)c(OC)cc21`, the inhibition was 76.3% (active).

As for `CCOC(=O)CSC1=C(C#N)C(c2ccco2)C(C(=O)OCc2ccccc2)=C(C)N1` (stereo unspecified), the inhibition is -3.25% (inactive). In the case of `Cc1ccc(-c2nc3ccccc3[nH]2)cc1NC(=O)c1sc2ccccc2c1Cl`, the inhibition is 6.88% (inactive). Take `Cc1cccc(OCC(=O)OCC(=O)Nc2ccc(Cl)cn2)c1`: the inhibition was 0.766% (inactive). On to `COc1ccc2sc(-c3ccccc3OC)c(-c3ccc(OCCN4CCCC4)cc3)c2c1`, for which the inhibition is 105% (active).

Turning to `COCCNc1cc(-c2ccccc2)nc2cc(-c3cccc(F)c3)nn12`, the inhibition was 85.5% (active). `CCCCOC(=O)Cn1c(=N)n(CCN(CC)CC)c2ccccc21`: the inhibition was 0.539% (inactive). For `CC(C)=CCc1c(O)c(CC=C(C)C)c2occ(-c3ccc(O)cc3)c(=O)c2c1O`, the inhibition is 100% (active).

On to `CCCCCCCCCCOC(=O)Cn1c(COc2cccc(OC)c2)[n+](C)c2ccccc21`, for which the inhibition is 104% (active). Take `O=C(/C=C(O)/C=C/c1ccc(O)cc1)/C=C/c1ccc(O)cc1`: the inhibition is 44.3% (inactive). In the case of `COc1ccc(-c2cc(C(F)(F)F)nc(NCc3cccnc3)n2)cc1`, the inhibition was 32.4% (inactive).

`Cc1ccsc1C(=O)OCC(=O)NCCc1ccccc1`: the inhibition was 12.1% (inactive). As for `CCCCCCc1cc2cc(-c3nnc(-c4ccccc4)o3)c(=O)oc2cc1O`, the inhibition is 118% (active).

Turning to `CCc1c(C)sc(NC(=O)c2ccc(Br)o2)c1C(=O)OC`, the inhibition is 28.8% (inactive). For `CCOCCn1c(-c2ccccc2)nc2ccccc21`, the inhibition was -0.165% (inactive). As for `CCOC(=O)CCCCCC(=O)Nc1ccc2c(c1)CC(=O)N([C@@H](C)CO)C[C@H](C)[C@@H](CN(C)Cc1ccccc1)O2`, the inhibition was -7.75% (inactive).

In the case of `O=C(NCCN1CCOCC1)c1ccc(/C=C2\Sc3ccccc3N(Cc3ccc(F)cc3)C2=O)cc1`, the inhibition was 33.7% (inactive). To `COc1ccc(NC(=O)COC(=O)c2ccc(NS(=O)(=O)/C=C/c3ccccc3)cc2)cc1` belongs -2.32% (inactive).

Consider `CC(C)(C)OC(=O)C[C@@H]1C/C=C\C[C@@H](CC(=O)N[C@@H](CO)Cc2ccccc2)C(=O)N2CCC[C@H]2COC1=O`, for which the inhibition is -16.5% (inactive). Turning to `O=C(CCCO)N/N=C/c1cc(Br)ccc1O`, the inhibition was -5.24% (inactive). For `CC(=O)Nc1ccc(N2C(=O)C3C4C=CC(CC4)C3C2=O)cc1` (stereo unspecified), the inhibition was 5.09% (inactive). As to `CC1(C)Cc2ccccc2-c2[nH]c(=S)[nH]c(=O)c21`, the inhibition is 0.325% (inactive). `Cc1ccccc1NC(=O)CSC(=O)c1ccccc1`: the inhibition is -3.3% (inactive). In the case of `O=C(COC(=O)c1ccc(O)cc1O)c1ccc2c(c1)OCCO2` it was 8.44% (inactive); in that of `CC1(C)CC[C@]2(C(=O)O)CC[C@]3(C)C(=CCC4[C@@]5(C)CC[C@H](O)C(C)(C)C5[C@H](O)C[C@]43C)[C@@H]2C1` (stereo partly specified), -4.41% (inactive); in that of `O=C(C[C@@H]1C/C=C\CCC(=O)OC[C@@H]2CCCN2C1=O)NCCO`, -0.206% (inactive).

Turning to `O=C(Nc1ccccc1)/C(=C/c1ccc([N+](=O)[O-])cc1)NC(=O)c1ccccc1`, the inhibition was -13% (inactive). Consider `N#CCSc1nc2ccc(N3CCOCC3)cc2c(=O)n1CCc1ccccc1`, for which the inhibition was 77.9% (active). To `COC(=O)c1ccc(C)c(NC(=O)Cn2c(C)csc2=O)c1` belongs 13.1% (inactive); to `COc1ccc(OC)c(NC(=O)COC(=O)Cc2ccsc2)c1`, -8.27% (inactive); to `O=C(/C=C/Sc1ncn[nH]1)c1ccc(Cl)cc1`, 112% (active). For `O=C(COC(=O)c1cccs1)Nc1ccccc1Cl`, the inhibition is -12.7% (inactive). In the case of `CCN1/C(=C/c2ccc3ccc(C)cc3[n+]2CC)Sc2ccccc21`, the inhibition was 17.6% (inactive). Consider `COc1ccc(CNC(=O)COC(=O)c2sccc2C)cc1OC`, for which the inhibition was 0.384% (inactive). In the case of `COc1ccc(N2CCN(C(CNS(=O)(=O)c3ccc(C)cc3)c3ccccc3)CC2)cc1` (stereo unspecified) it was 20.2% (inactive).

For orientation: inhibition means the change of the read-out against control, counted positive when it falls.
